Broadly, the inhibition is the change of the read-out against control, counted positive when it falls.

Where “and” joins values, the source holds several entries; their conditions need not be identical. Equal values may be shown once. About 1,900 (0.59%) of roughly 320,000 compounds were called active. No stated cut-off is given here; in the data, active means inhibition mostly above about 10% (no sharp cut-off); inactive means mostly below about 6.7%. For the sample, actives were picked, then their nearest neighbours and some compounds at random. A structure can be active in one record and inactive in another.

In this experiment the target is Protein LANA1 (Human herpesvirus 8 type P (isolate GK18)) (UniProt Q9QR71). The experiment can be described thus: blockers of LANA interaction with H2A/H2B – biochemical, FP readout, HTS, primary screen (AID 2629). The note with it: cell-free LANA-H2A/H2B peptide, fluorescence polarization, stronger effect = higher value, concentration not given here.
Protein LANA1 (Human herpesvirus 8 type P (isolate GK18)), sequence (Q9QR71 whole entry, looked up): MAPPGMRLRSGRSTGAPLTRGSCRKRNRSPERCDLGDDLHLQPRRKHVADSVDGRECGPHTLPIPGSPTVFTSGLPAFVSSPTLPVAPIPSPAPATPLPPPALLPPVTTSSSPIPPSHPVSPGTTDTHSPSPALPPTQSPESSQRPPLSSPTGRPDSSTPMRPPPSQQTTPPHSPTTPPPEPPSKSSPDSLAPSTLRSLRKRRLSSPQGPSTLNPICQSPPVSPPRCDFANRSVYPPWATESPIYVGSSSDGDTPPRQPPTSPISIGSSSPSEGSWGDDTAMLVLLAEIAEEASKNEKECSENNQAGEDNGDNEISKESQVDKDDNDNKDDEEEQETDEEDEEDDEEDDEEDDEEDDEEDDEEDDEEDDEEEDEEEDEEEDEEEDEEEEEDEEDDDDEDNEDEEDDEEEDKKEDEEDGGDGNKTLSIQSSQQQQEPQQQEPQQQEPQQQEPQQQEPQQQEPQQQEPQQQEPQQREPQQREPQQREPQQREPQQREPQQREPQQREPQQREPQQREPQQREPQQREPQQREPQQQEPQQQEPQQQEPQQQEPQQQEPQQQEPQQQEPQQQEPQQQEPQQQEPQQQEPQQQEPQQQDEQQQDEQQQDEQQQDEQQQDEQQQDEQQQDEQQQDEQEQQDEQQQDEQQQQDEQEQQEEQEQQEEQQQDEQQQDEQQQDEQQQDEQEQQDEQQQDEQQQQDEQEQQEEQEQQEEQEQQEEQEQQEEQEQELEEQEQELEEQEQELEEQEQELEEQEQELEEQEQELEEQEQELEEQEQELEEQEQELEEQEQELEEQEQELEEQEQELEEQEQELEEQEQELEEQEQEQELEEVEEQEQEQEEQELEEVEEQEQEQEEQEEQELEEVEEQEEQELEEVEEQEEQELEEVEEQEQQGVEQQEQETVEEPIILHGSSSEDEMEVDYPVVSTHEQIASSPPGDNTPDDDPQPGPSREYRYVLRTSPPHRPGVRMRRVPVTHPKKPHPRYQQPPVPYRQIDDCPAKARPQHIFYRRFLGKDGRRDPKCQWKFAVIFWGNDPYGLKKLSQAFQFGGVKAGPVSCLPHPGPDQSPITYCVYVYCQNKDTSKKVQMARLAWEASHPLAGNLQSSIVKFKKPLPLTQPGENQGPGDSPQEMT
Consider `CCOC(=O)C(NS(=O)(=O)c1ccc(C)cc1)(C(F)(F)F)P(=O)(OCC(C)C)OCC(C)C` (stereo not drawn), for which the inhibition is -0.856% (inactive).

Regarding `CC(=O)NC12CC3CC(C1)CC(C(=O)N1CCN(C(=O)c4ccco4)CC1)(C3)C2`, the inhibition is -0.808% (inactive).

Turning to `COc1ccc(C2=CC(c3cccc(OC)c3)n3nnnc3N2)cc1` (stereo not drawn), the inhibition was -1.03% (inactive).

As for `CC(C)(C)C1CCC(C(=O)NCC(c2cccs2)N2CCOCC2)CC1` (stereo not drawn), the inhibition is -3% (inactive).

For the compound `O=C(Cc1ccccc1Cl)N1CCOCC1`, the inhibition was -0.189% (inactive).

`COc1ccc(S(=O)(=O)N(C)C[C@H]2Oc3c(NC(=O)Nc4ccc5c(c4)OCO5)cccc3C(=O)N([C@H](C)CO)C[C@@H]2C)cc1`: the inhibition is 16.9% (active).

Regarding `C=CCC[C@@H](Cc1ccc(F)cc1)C(=O)OC[C@H](Cc1c[nH]c2ccccc12)NC(=O)[C@@H](CC=C)CC(=O)N(CCO)Cc1ccccc1`, the inhibition is 3.67% (inactive).

Regarding `CN(CCOc1ccc(CC2SC(=O)NC2=O)cc1)c1ccccn1` (stereo not drawn), the inhibition was 11.3% (active) and 1.08% (inactive).

As for `O=S(=O)(Nc1cc(Cl)ccc1N1CCOCC1)c1ccccc1Cl`, the inhibition is 16.7% (active).

In the case of `Cc1cc(C)n(CCNC(=O)CC2C(=O)NCCN2Cc2ccc(C)o2)n1` (stereo not drawn), the inhibition was 4.74% (inactive).

`C=CCC[C@@H](Cc1ccc(F)cc1)C(=O)OC[C@@H](C)NC(=O)[C@H](CC=C)CC(=O)N(CCO)Cc1ccccc1`: the inhibition is -1.37% (inactive).

Regarding `O=C(O)CC(CC(=O)N1CCOCC1)c1ccccc1` (stereo not drawn), the inhibition is 4.19% (inactive).

In the case of `CCOc1ccc(C2=CC(c3ccccc3)n3ncnc3N2)cc1` (stereo not drawn), the inhibition is -0.926% (inactive).

Turning to `COC(=O)C(C)n1cnc2c(nnn2-c2ccc(F)cc2)c1=O` (stereo not drawn), the inhibition was -1.75% (inactive).

As for `Cc1onc(-c2ccccc2Cl)c1C(=O)OCC(=O)c1ccccc1`, the inhibition was 4.43% (inactive).

Take `CCOC(=O)c1cc2cc3ccccc3cc2oc1=O`: the inhibition is 16.8% (active).

Consider `CCCCSCCCNC(=O)C1CCC(CNS(=O)(=O)c2ccc(NC(C)=O)cc2)CC1` (stereo not drawn), for which the inhibition is -3.44% (inactive).

With `CN1C(=O)c2cccc3c(N)ccc(c23)C1=O`, the inhibition is 25.3% (active).

Turning to `COc1cc(NC(=O)COC(=O)c2cnc(C)cn2)c(C)cc1[N+](=O)[O-]`, the inhibition was 0.629% (inactive).

As for `CC1(C)N=C(c2ccccn2)C(C)(C)N1O`, the inhibition is 3.45% (inactive).

As to `O=c1cc(-c2ccccc2)[nH]c2cc(F)ccc12`, the inhibition is -0.193% (inactive).

As for `COc1cc(NC(=O)COC(=O)CSc2ccc3ccccc3c2)c(C)cc1[N+](=O)[O-]`, the inhibition is 10.3% (active).

As for `COc1ccc(C2N=C(N)N=C(N)N2c2ccccc2)cc1OC` (stereo not drawn), the inhibition is -6.16% (inactive).

Take `O=C(N1CCCC1)C12CC3CC(C1)CC(C(=O)N1CCCC1)(C3)C2`: the inhibition is 15.6% (active).

As for `CCOc1cc(C(=O)OCC(=O)Nc2cccc(C)c2)ccc1OCC(=O)N1CCOCC1`, the inhibition was 25.3% (active).

With `Cc1nn(-c2cc(Cl)ccc2N)c(=O)c2ccccc12`, the inhibition was 0.97% (inactive).

Turning to `O=C(NCC12CC3CC(C1)CC(CNC(=O)N1CCCC1)(C3)C2)N1CCCC1`, the inhibition is -3.32% (inactive).

Turning to `COc1ccc(C(=O)NC(C)Cn2nc(C)cc2C)cc1OC1CCN(C(C)=O)CC1` (stereo not drawn), the inhibition was 16.1% (active).

`O=C(COc1ccc(Cl)cc1)NCCSc1ccccc1`: the inhibition is -4.08% (inactive).

As for `CCc1ccc2nc3sc(C(=O)Nc4nnc(CC)s4)c(N)c3cc2c1`, the inhibition was -1.19% (inactive).

Take `Cc1onc(-c2ccccc2)c1C(=O)Nc1ccccc1C#N`: the inhibition was 1.04% (inactive).

On to `C=CCc1cccc2cc(C(=O)OCC)c(=O)oc12`, for which the inhibition was -5.34% (inactive).

Regarding `C[N+](C)(CCCCCC[N+](C)(C)CCCN1C(=O)c2cccc3cccc(c23)C1=O)CCCN1C(=O)c2cccc3cccc(c23)C1=O`, the inhibition was 0.475% (inactive).

`O=S(=O)(NC1CCCCC1)c1ccc(F)c2ccccc12`: the inhibition is -1.01% (inactive).

With `COc1ccc(NC(=O)CC2C(=O)OCC3CCCCN32)cc1Cl` (stereo not drawn), the inhibition is 6.65% (inactive).

As to `O=C(CNC(=O)OCc1ccccc1)Oc1cc2oc(=O)cc(-c3ccccc3)c2cc1Cl`, the inhibition is 22.2% (active).

In the case of `COc1cccc(NC(=O)C/C(C)=N/NC(=O)C2CCCCC2)c1`, the inhibition was 3.19% (inactive).

`Cc1ccc(C)c(NC(=O)COC(=O)CSc2ccccc2)c1`: the inhibition was -1.08% (inactive).

In the case of `Cc1cc2nc3c(=O)n(Cc4ccccc4)c(=O)[nH]c3nc2cc1N`, the inhibition is 27.2% (active).

As to `O=C(CCn1nnc2ccccc2c1=O)N[C@@H](Cc1c[nH]c2ccccc12)C(=O)O`, the inhibition was -3.09% (inactive).

On to `COC(=O)Cc1csc(/N=C/c2c(O)n(-c3cccc(C(F)(F)F)c3)c(=O)c3ccccc23)n1`, for which the inhibition was -3.9% (inactive).

In the case of `COC(=O)C1=C(C(=O)OC)C2(OC1c1ccc(Br)cc1)C(=O)c1ccccc1C2=O` (stereo not drawn), the inhibition was 3.44% (inactive).

For the compound `O=C(OCc1ccccc1F)c1ccc2c(c1)OCCO2`, the inhibition is -6.13% (inactive).

On to `O=C(NCCN1CCOCC1)c1cc(-c2cccs2)nc2ccccc12`, for which the inhibition is 14% (inactive).

Consider `COc1ccc(NC(=O)C2CCCN(S(=O)(=O)c3cccc4cccnc34)C2)cc1` (stereo not drawn), for which the inhibition was -2.43% (inactive).

For `CCOc1ccc2nc(N(CCN(C)C)C(=O)c3ccc4ccccc4c3)sc2c1`, the inhibition is -2.61% (inactive).

As to `O=C(C1=C(O)C(=O)N(Cc2ccccc2)C1c1cccnc1)c1ccco1` (stereo not drawn), the inhibition was 10.9% (active).

Turning to `S=c1[nH]nc(Nc2ccccc2)s1`, the inhibition is 6.41% (inactive).

Regarding `COc1cc(C(=O)OC(C)C(=O)NCC2CCCCC2)cc(NC(=O)c2ccco2)c1OC` (stereo not drawn), the inhibition was 1.94% (inactive).

For the compound `O=C(CN1C(=O)CCC1=O)Nc1ccc(S(=O)(=O)N2CCOCC2)cc1`, the inhibition is 1.75% (inactive).

Take `CCN(CC(=O)NCc1cccs1)C(=O)/C=C/c1ccc(C)cc1`: the inhibition is -0.65% (inactive).

On to `CN1CCN(S(=O)(=O)c2ccc(Nc3ccc(F)cc3)nc2)CC1`, for which the inhibition is 3.84% (inactive).

`Cc1cc(NC(=O)CN2C(=O)NC(CC(C)C)C2=O)no1` (stereo not drawn): the inhibition was -2.81% (inactive).

For `O=C(NCCOc1ccccc1F)Nc1ccc(Br)cc1`, the inhibition was 1.21% (inactive).

For `COc1ccc(Cc2cc(-c3ccc(F)cc3)n[nH]c2=O)cc1`, the inhibition was -1.23% (inactive).

For `CC(CC(=O)N1CCN(S(=O)(=O)c2ccccc2)CC1)n1cncn1` (stereo not drawn), the inhibition is 0.88% (inactive).

Turning to `COc1ccc(C)cc1S(=O)(=O)N(CC(=O)Nc1cccc([N+](=O)[O-])c1)c1ccc(C)cc1`, the inhibition is -2.08% (inactive).

`Oc1ccccc1N1CCN(C(=S)NCc2ccccc2)CC1`: the inhibition was 18.4% (active).

For `Cc1noc(C)c1NC(=O)Nc1cccc2c1O[C@H](CN(C)S(=O)(=O)c1c(C)noc1C)[C@@H](C)CN([C@H](C)CO)C2=O`, the inhibition is -5.54% (inactive).

On to `CC(C)(C)OC(=O)C[C@@H]1C/C=C\C[C@@H](CC(=O)N[C@H](CO)Cc2ccccc2)C(=O)NCCOC1=O`, for which the inhibition was -192% (inactive).

For the compound `COc1cc(NC(=O)c2ccccc2)c(OC)cc1NC(=O)Cc1ccccc1`, the inhibition was -1.39% (inactive).

Consider `C[C@H](NC(=O)c1ccccc1Cl)C(=O)OCC(=O)N1CCN(c2ccccc2)CC1`, for which the inhibition was 41% (active).

Consider `COC(=O)CNS(=O)(=O)c1ccc(Cc2ccc(S(=O)(=O)NCC(=O)OC)cc2)cc1`, for which the inhibition was 5.82% (inactive).

For the compound `N/C(=N\c1nc2ccccc2o1)NC(=O)C(Cc1ccccc1)N1C(=O)c2ccccc2C1=O` (stereo not drawn), the inhibition is -0.102% (inactive).

On to `CCC(=O)N(C)C(c1ccccc1Cl)c1nnnn1-c1c(C)cccc1C` (stereo not drawn), for which the inhibition is -0.0342% (inactive).

`O=C(CP(=O)(c1ccccc1)c1ccccc1)N1CCOCC1`: the inhibition is 14.6% (active).

For the compound `CC(C)(C)c1ccc(C(=O)NCc2nnc(SCC(=O)N3CCCc4ccccc43)n2-c2ccccc2)cc1`, the inhibition was 2.13% (inactive).

Regarding `Oc1ccccc1CNc1ncc(Br)cc1Br`, the inhibition is -2.38% (inactive).

As for `COc1ccc(S(=O)(=O)N(C)C[C@@H]2Oc3ccc(NC(=O)Nc4c(C)noc4C)cc3C(=O)N([C@H](C)CO)C[C@@H]2C)cc1`, the inhibition was 4.41% (inactive).

Regarding `CCn1ccnc1CN1CCCC(C(=O)c2ccc3c4c(cccc24)CC3)C1` (stereo not drawn), the inhibition was 25.9% (active).

In the case of `O=C(Nc1ccccn1)C1CCN(S(=O)(=O)c2ccccc2)CC1`, the inhibition is -0.314% (inactive).

`Cc1coc2c1c(C)cc1oc(=O)c(CC(=O)NCC(=O)N[C@H](C(=O)O)C(C)C)c(C)c12`: the inhibition is 1.45% (inactive).

Consider `COc1ccccc1NC(=O)C1CCCN1S(=O)(=O)c1ccc(Cl)cc1` (stereo not drawn), for which the inhibition is -0.219% (inactive).

Take `CCCN(CCC)CC(O)COc1ccccc1C(=O)Nc1ccccc1` (stereo not drawn): the inhibition is -2.37% (inactive).

`CN(C)S(=O)(=O)c1ccc(NC(=O)COC(=O)Cn2[nH]c(=O)c3ccccc3c2=O)cc1`: the inhibition is 3.02% (inactive).

With `O=C1CN(c2nc(-c3ccccc3)c3cc(Br)ccc3n2)c2ccccc2N1`, the inhibition was -7.77% (inactive).

Take `O=C(NCCc1ccc(C(F)(F)F)cc1)c1ccc2c(c1)OCO2`: the inhibition was 16.2% (active).

As for `COc1ccc(NC(=O)CSc2nc(SC)ns2)c(OC)c1`, the inhibition is 0.787% (inactive).

On to `COC(=O)[C@H](C)[C@H]1C[C@]1(C)[C@H](NC(=O)OCc1ccccc1)c1ccccc1`, for which the inhibition is -3.43% (inactive).

Turning to `CCCCNc1ccc(C(=O)Nc2cccc(C)n2)cc1[N+](=O)[O-]`, the inhibition was -3.43% (inactive).

For the compound `Brc1ccc(-c2n(-c3ccccn3)c3ccccc3[n+]2-c2ccccn2)cc1`, the inhibition is 5.04% (inactive).

On to `COc1ccc(OC)c(NC(=O)N[C@H](Cc2ccccc2)C(=O)NN)c1`, for which the inhibition is 1.67% (inactive).

As for `COc1ccc(C(=O)COC(=O)C(O)c2ccccc2)c(OC)c1` (stereo not drawn), the inhibition is -6.19% (inactive).

Turning to `O=C(CN1CCCC1)Nc1sc2c(c1C(=O)Nc1ccccc1)CCCC2`, the inhibition was -9.6% (inactive).

Take `O=C(Nc1ccc(-c2cscn2)cc1)C1CCCN(Cc2ccc(CO)o2)C1` (stereo not drawn): the inhibition is 21.8% (active).

Consider `COc1ccc(N2CCN(C(=O)CCNC(=O)c3ccc(Br)cc3)CC2)cc1`, for which the inhibition is -8.47% (inactive).

With `CC1(C)CCc2nc(SCc3ccccc3)c(C#N)cc2C1`, the inhibition was -3.11% (inactive).

For the compound `NNC(=O)C1CC(O)CN1S(=O)(=O)c1ccc(Cl)cc1` (stereo not drawn), the inhibition was 18% (active).

Turning to `CSCCC(NC(=O)c1ccccc1)C(=O)N1CCCCCCC1` (stereo not drawn), the inhibition was 3.36% (inactive).

As to `Cc1cc(N2C(=O)c3ccc(C(=O)NCc4ccccc4)cc3C2=O)no1`, the inhibition is 0.191% (inactive).

For `COc1ccc(NC(=O)CCCC(=O)c2ccccc2)cc1`, the inhibition was 2.03% (inactive).

`Cn1c(C(=O)OC(C(=O)NC2CCCCC2)c2ccccn2)cc2sccc21` (stereo not drawn): the inhibition is -2.12% (inactive).

In the case of `CCCCN=C1N/C(=C\c2ccco2)C(=O)N1c1ccccc1`, the inhibition was -4.75% (inactive).

These data come from PubChem BioAssay AID2629 (Broad Institute, 2010).
